GPT2 inhibitor – Primary qHTS assay for inhibitors of Glutamate pyruvate transaminase 2 (GPT2); Alanine aminotransferase 2 (Homo sapiens), Q8TD30; Recombinant GPT2, coupled pyruvate oxidase/HRP Amplex Red fluorescence; Potency, µM (doses to about 57.7 µM), for inactives: top-dose activity change, negative = inhibition, actives largely listed as inhibitors; 100,000 tested, 0.25% active; also: nearly all actives have a fitted effect of over 60% in size
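Fluorescence of coupled pyruvate oxidase/HRP/Amplex Red system (50uM Amplex, 30 min, dark) reports pyruvate formed by GPT2. Enzyme reaction: 10ng/uL GPT2, 2mM L-alanine, 250uM a-KG, 30 min room temperature, pH 7.5; 50uM AOA control.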
NPR1 antag – Natriuretic polypeptide receptor (hNpr1) antagonism - Primary qHTS | HEK293 hNpr1 GloSensor cGMP, ANP-stimulated luminescence | Potency, µM (doses to about 46.3 µM), for inactives: at the highest dose activity change, negative = inhibition, most hits filed as inhibitors | 76,000 tested, 1.6% active | AID 1347048, 2019; calls by dose curve; also: nearly all actives have a fitted effect of over 60% in size
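HEK293 cells stably expressing human Npr1 and cGMP GloSensor pGS-40F, loaded 2 h with 2% GloSensor reagent, given compound 30 min at room temperature. Luminescence read before and 20 min after 0.1 nM hNppA.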
3T3 cytotox – Cytotoxic Profiling in NIH 3T3 Cell Line of Diverse Libraries Using Quantitative High-Throughput Screening; NIH 3T3 viability, CellTiter-Glo ATP luminescence, 48-72 h; Potency, µM (series often up to 96.7 µM), without a hit: top-dose activity change, negative = cytotoxicity, actives largely listed as inhibitors; 94,000 tested, 4.3% active; also: nearly all actives have a fitted effect of over 55% in size
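Cytotoxicity was measured by CellTiter-Glo ATP luminescence after 48 or 72 h compound exposure at 37 °C. Mouse NIH 3T3 fibroblasts were seeded at 400 cells/well and dosed by 23 nL pin transfer.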
HEK293 tox – Cytotoxic Profiling in HEK 293 Cell Line of Diverse Libraries Using Quantitative High-Throughput Screening | HEK 293 viability, ATP luminescence (CellTiter-Glo), 48-72 h | Potency, µM (series often up to 115 µM), for inactives: top-dose activity change, negative = cytotoxicity, actives largely listed as inhibitors | 94,000 tested, 6.6% active | AID 1345083, 2018; also: nearly all actives have a fitted effect of over 60% in size
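Read-out: CellTiter-Glo ATP luminescence. Cells: HEK 293, 250 cells/well. Exposure: 48 or 72 hr, 37 degree Celsius.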
FLuc inh – Firefly luciferase inhibition profiling of diverse chemical library using quantitative high-throughput screening; purified P. pyralis luciferase, luminescence, biochemical; Potency, µM (highest dose often 115 µM), most hits filed as inhibitors; 76,000 tested, 2.5% active; AID 1347043, 2019; also: nearly all actives have a fitted effect of over 65% in size
Target sequence (P08659 whole entry, looked up): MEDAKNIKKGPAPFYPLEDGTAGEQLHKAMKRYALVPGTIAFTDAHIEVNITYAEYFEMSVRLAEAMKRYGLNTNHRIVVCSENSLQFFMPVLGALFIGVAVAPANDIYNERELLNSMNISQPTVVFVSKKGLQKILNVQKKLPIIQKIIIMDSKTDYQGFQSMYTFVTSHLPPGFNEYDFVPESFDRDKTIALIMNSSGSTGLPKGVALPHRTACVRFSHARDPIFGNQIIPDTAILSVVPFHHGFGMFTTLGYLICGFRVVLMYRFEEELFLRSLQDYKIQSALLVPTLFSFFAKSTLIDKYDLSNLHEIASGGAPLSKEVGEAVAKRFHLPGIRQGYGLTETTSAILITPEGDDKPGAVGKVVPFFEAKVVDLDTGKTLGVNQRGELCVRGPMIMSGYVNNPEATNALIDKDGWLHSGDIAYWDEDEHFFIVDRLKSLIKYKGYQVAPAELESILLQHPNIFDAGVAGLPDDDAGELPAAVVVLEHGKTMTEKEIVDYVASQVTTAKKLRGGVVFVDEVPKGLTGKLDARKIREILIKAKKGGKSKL
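Purified 10nM P. pyralis luciferase with 10uM D-luciferin and 10uM ATP in 50mM Tris acetate pH 7.5, 10mM Mg acetate, 0.01% Tween-20, 0.05% BSA. qHTS titration; luminescence read by CCD imager.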
* = called active by the depositor; i = inactive; ? = inconclusive; · = no result given; ! = not active in a repeat; [ ] = dose if it differs, or a comment. The list is not random: actives were taken first. Their share in the collection is about 10%. Unless noted, calls follow the shape of the dose curve; as a rule, active = well fitted curve in the direction sought with a large enough effect; inconclusive = small, poorly fitted or top-dose-only effect, or another doubt; inactive = no such curve, though single readings can be large; an effect the other way counts as inactive or inconclusive. % is scaled to controls: 0 for no effect and ±100 for the full control effect; potency is read from the fitted curve at half-maximal effect.

SMILES | GPT2 inhibitor | NPR1 antag | 3T3 cytotox | HEK293 tox | FLuc inh
O=C1c2cc(N3CCOCC3)nc(-c3ccccc3)c2CN1Cc1ccccc1 | 2.8%[88.5 µM] | ? | 31.6µM* | 50.1µM* | i
COc1ccccc1-c1cc(C(=O)NC2CC2)nn2cnnc12 | i | · | -11.9%[138 µM] | 1.9%[172 µM] | ·
Clc1cccc(-c2cnc([C@@H]3COCCN3Cc3c[nH]c4ccccc34)[nH]2)c1 | -0.1%[88.5 µM] | ? | ? | ? | i
Cc1noc(C)c1-c1cc(-c2cccc3cc[nH]c23)cn2cncc12 | -30.1%[88.5 µM] | ? | 28.2µM* | ? | i
CCc1ccc(NC(=O)C2CCN(C(=O)c3ncn4c3COC(c3ccc(F)cc3)C4)CC2)cc1 (stereo not drawn) | -6.4% | 1.8% | i | -2.4% | ?
COCCOC1CCOC2(CCN(C(=O)CCCc3ccccc3)CC2)C1 (stereo not drawn) | i | -10.8% | -15.2% | ? | 28.2µM*
Cc1c(C(C)NC(=O)c2ccccc2-c2ncn[nH]2)cnn1-c1ccccn1 (stereo not drawn) | -1.0% | 5.8% | 2.7% | -0.7% | i
CN(C)C(=O)C(C)(C)Oc1nn(Cc2cccc(Cl)c2)c2ccccc12 | -12.6%[88.5 µM] | -9.6%[70.6 µM] | ? | 79.4µM* | i
CSc1ccc(-c2cccc(CN3CCC(NC(=O)Nc4ccccc4F)CC3)c2)cc1 | · | · | 12.6µM* | 17.8µM* | ·
Cc1noc(C)c1[S+](=O)([O-])NCCNC(=O)c1ccc(-c2cccc(C(F)(F)F)c2)cc1 | · | · | 35.5µM* | ? | ·
O=C(CCc1c[nH]c2ccccc12)N1CCC[C@H]1c1nc(-c2ccc(F)cc2)n[nH]1 | i | · | ? | 39.8µM* | ·
CC1Oc2ccc(NC(=O)c3cccs3)cc2CN(CCOc2ccccc2)C1=O (stereo not drawn) | i | -19.6% | ? | 39.8µM* | i
Cc1ccccc1C(=O)N1CCC(N2C(=O)c3c(c(C)nn3-c3ccccc3)C2C)C1 (stereo not drawn) | · | · | ? | 44.7µM* | ·
COc1ccc(Nc2ncc(-c3cccnc3)c3c2OCC3)cc1 | i | 12.0%[70.6 µM] | ? | ? | 12.6µM*
COc1ccc(CN2C(=O)[C@@H]3C[C@@H](CN3CC3CC3)Oc3ccccc32)cc1 | -1.8%[88.5 µM] | -29.7%[70.6 µM] | 79.4µM* | ? | i
COc1cccc(CCC(=O)N2CCC(Cc3nc(-c4ccccc4)no3)CC2)c1 | i | ? | ? | ? | i
Cc1cc(C)n(CCC(=O)NCC2CCN(c3cc(-c4ccc(Cl)cc4)[nH]n3)CC2)n1 | ? | -20.2% | 31.6µM* | 35.5µM* | i
COCCn1ccc2c(C3=CCOCC3)nc(-c3cccc(CO)c3)cc21 | 2.7%[88.5 µM] | 3.0%[70.6 µM] | 12.6µM* | ? | i
Cc1ccc(NC(=O)Cn2c(N3CCN(c4ccccc4)CC3)nc(C)cc2=O)c(Cl)c1 | 4.1% | 2.2% | -5.6% | 0.3% | i
Cc1nn(-c2ccccc2)c2c1C(C)N(C1CN(C(=O)c3ccc(Cl)cc3)C1)C2=O (stereo not drawn) | · | · | -11.6% | -27.3% | ·
FC(F)(F)c1ccc(-c2noc([C@@H]3Cc4nc[nH]c4CN3Cc3cc4ccccc4o3)n2)cc1 | i | ? | ? | ? | ?
O=C1NCc2cc(-c3cc4c(ccn4Cc4ccncc4)c(N4CCOCC4)n3)ccc21 | i | -13.7%[70.6 µM] | ? | ? | i
COc1cccc(N2C(=O)OCC23CCN(CCCc2ccccc2)C3)c1 (stereo not drawn) | -10.6%[88.5 µM] | -2.5%[70.6 µM] | ? | ? | i
O=C(Nc1ccccc1)c1cnc2n1CCN(Cc1cccc(O)c1)CC2 | -12.4%[88.5 µM] | -0.9%[70.6 µM] | ? | ? | ?
CC(C)c1ccc(-c2nc(C3CC(=O)N(c4ccc(F)c(Cl)c4)C3)no2)cc1 (stereo not drawn) | i | ? | ? | ? | i
SMILES | GPT2 inhibitor | NPR1 antag | 3T3 cytotox | HEK293 tox | FLuc inh
C#CCN(C)C[C@@H]1C=C(C)[C@H](Cc2nnc(-c3ccccc3F)o2)C[C@H]1C(C)C | -7.2%[88.5 µM] | ? | 79.4µM* | 79.4µM* | i
Cc1nc(-c2c3n(c(=O)n(CC(=O)Nc4ccccc4F)c2=O)CCCCC3)no1 | 2.4% | -3.4% | i | 3.2% | i
Cc1cccc(C)c1N1C(C(=O)OC(C)(C)C)=C(O)c2ccccc2S1(=O)=O | · | · | 20µM* | ? | ·
Cc1ccc(OCC(=O)c2ccc3c(c2)N(CCCC(=O)N2CCOCC2)C(=O)CO3)cc1C | -8.7% | -9.2% | -15.2% | ? | i
COc1cc(Cl)ccc1C(=O)NC1CCN(c2cc(-c3ccc(F)cc3)[nH]n2)CC1 | -4.0% | -4.0% | 35.5µM* | ? | i
COc1ccc(F)cc1-c1cccc(C(=O)NCC(=O)NCCc2cccc(F)c2)c1 | · | · | ? | 39.8µM* | ·
c1cc(Cn2ccc3c(N4CCOCC4)nc(-c4cncnc4)cc32)ccn1 | -26.3%[88.5 µM] | -1.8%[70.6 µM] | 10µM* | ? | i
COc1ccccc1OCCNC(=O)CCC1CCN(C(=O)c2ccccc2)CC1 | -4.8% | -10.7% | -8.0% | -26.0% | ?
CCc1ccc(NC(=O)Cn2c(N3CCc4ccccc4C3)nc(C)cc2=O)cc1 | i | -17.3% | ? | ? | i
Cn1cccc1CN1CCC2(C1)C(=NC1CCCCC1)NC(=O)N2c1cc(F)cc(F)c1 (stereo not drawn) | ? | · | -15.9% | ? | ·
Cc1nc(CN2C[C@H](C(=O)NCc3ccc4c(c3)OCO4)C[C@@H]2c2ccc(F)cc2)cs1 | ? | 2.3% | ? | ? | i
O=C1NCCCCCCN(S(=O)(=O)c2cccc(F)c2)[C@H]2CCCC[C@@H]12 | i | -9.5% | -23.5% | -22.4% | i
O=C(c1ccccc1)N1CCCN(Cc2ccc3c(c2)OCO3)c2ccccc21 | i | -3.9% | ? | 35.5µM* | i
O=C1NCN(Cc2ccc(Cl)cc2)C12CCN(Cc1cccnc1)CC2 | 4.9% | 18.0% | ? | ? | i
COC(=O)CNC(=O)[C@@H]1CCCN1c1nccc(Nc2ccccc2OC)n1 | ? | · | -30.0% | -22.9% | ·
CC(C)NC(=O)c1ccc2nnc(-c3cccc([S+](C)(=O)[O-])c3)n2c1 | 1.8% | · | -13.0% | i | ·
COc1ccc(F)cc1-c1cccc(C(=O)NCCNC(=O)c2ccccc2)c1 | i | · | ? | ? | ·
Cc1cccc(C(=O)N2CCC(n3c(C)nn(C)c3=O)CC2)c1 | i | · | -21.5% | 1.6% | ·

Screens: PubChem, National Center for Advancing Translational Sciences (NCATS)
